High-throughput results deposited in PubChem by National Center for Advancing Translational Sciences (NCATS).
TGFb SMAD3 inh = inhibitors of TGF-b signaling; HepG2 CAGA-GFP TGF-b/SMAD3 reporter, GFP fluorescence, 18 h; TGF-beta stimulated, 500 pg/mL final; Potency, µM (doses to about 46.1 µM), for the others: at the highest dose activity, negative = inhibition, usual class: inhibitors; 1.2% of 410,000 active; AID 588855; note: potency is the fitted concentration of half-maximal effect; % is set by controls: 0 for no effect and ±100 for the full control effect; nearly all actives have a fitted effect of over 65% in size
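Per well, imaged GFP fluorescence of HEPG2 CAGA-GFP cells gives the signal; cells get compound, then TGF-beta (500 pg/mL final), 18 h at 37 degrees C; %Activity versus -TGF-beta and +DMSO controls.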
TDP1 inh = blocks human tyrosyl-DNA phosphodiesterase 1; recombinant TDP1, AlphaScreen DNA substrate cleavage; Potency, µM (titrated, usually from 130 µM), without a hit: top-dose activity change, negative = inhibition, most hits filed as inhibitors; 0.28% of 350,000 active; note: potency is the fitted concentration of half-maximal effect; % is set by controls: 0 for no effect and ±100 for the full control effect; nearly all actives have a fitted effect of over 40% in size
Target sequence (Q9NUW8 whole entry, looked up): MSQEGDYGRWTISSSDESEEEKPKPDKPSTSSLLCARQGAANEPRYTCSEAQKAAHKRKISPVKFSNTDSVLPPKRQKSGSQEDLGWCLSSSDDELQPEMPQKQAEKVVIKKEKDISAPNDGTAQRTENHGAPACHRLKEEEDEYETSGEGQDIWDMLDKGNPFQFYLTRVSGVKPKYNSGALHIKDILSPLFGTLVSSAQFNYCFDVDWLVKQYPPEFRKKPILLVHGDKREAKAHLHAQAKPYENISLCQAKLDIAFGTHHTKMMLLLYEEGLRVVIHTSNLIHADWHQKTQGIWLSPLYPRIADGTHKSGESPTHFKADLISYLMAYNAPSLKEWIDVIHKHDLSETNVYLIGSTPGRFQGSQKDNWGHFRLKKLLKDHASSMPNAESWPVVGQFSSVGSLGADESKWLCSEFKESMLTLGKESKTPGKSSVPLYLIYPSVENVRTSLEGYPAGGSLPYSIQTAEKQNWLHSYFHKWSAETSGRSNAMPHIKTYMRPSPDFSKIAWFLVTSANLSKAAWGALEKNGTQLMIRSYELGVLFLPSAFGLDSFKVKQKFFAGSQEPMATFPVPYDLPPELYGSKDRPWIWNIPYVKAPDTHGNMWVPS
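AlphaScreen read-out: signal falls as enzyme removes the 3' tyrosine-FITC from a 5'-biotinylated DNA oligo (15 nM, 5 min, RT). Enzyme was E. coli-made recombinant Tdp1 at 1 nM, exposed to compound for 15 min beforehand; beads 10 ug/ml, 10 min.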
HepG2 tox = counter-screen for TGF-b inhibitors: cytotoxicity in HepG2 cells | HepG2 CAGA-GFP viability, ATP luminescence, 18 h | Potency, µM (doses to about 46.1 µM), without a hit: at the top dose activity change, negative = cytotoxicity, usual class: cytotoxic | 0.76% of 410,000 active | AID 588856; note: potency is the fitted concentration of half-maximal effect
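CellTiter-Glo luminescence gave cytotoxicity after 18 hours at 37 degrees C. The cells were HepG2 CAGA-GFP in 1% FBS DMEM, stimulated with 500 pg/mL TGF-beta after compound addition. %Activity was normalised to no-cell wells (complete cell-killing) and DMSO (no toxicity), and curves were fitted and classified.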
TDP1 cell CPT = growth inhibition of DT40 Tdp1-/-;hTDP1 cells with camptothecin (screen for TDP1 inhibitors); Potency, µM (series often up to 46.2 µM), without a hit: at the highest dose activity change, negative = growth inhibition, usual class: inhibitors; chicken DT40 Tdp1-/-;hTDP1 cells + 20 nM CPT, ATP luminescence, 48 h; 12% of 420,000 active; note: potency is the fitted concentration of half-maximal effect; % is set by controls: 0 for no effect and ±100 for the full control effect; nearly all actives have a fitted effect of over 55% in size
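Chicken DT40 Tdp1-/- cells stably complemented with human TDP1 were seeded at 400 cells/well in medium containing 20 nM camptothecin, exposed to pin-transferred compounds, and grown at 37 °C for at least 48 hr. Viability was read as ATP luminescence.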
TDP1 cell noCPT = qHTS for Inhibitors of human tyrosyl-DNA phosphodiesterase 1 (TDP1): qHTS in cells in absence of CPT; Potency, µM (titrated, usually from 46.2 µM), for the others: at the highest dose activity change, negative = growth inhibition, usual class: inhibitors; 15% of 420,000 active; DT40 Tdp1-/- hTDP1 cells, no CPT, ATP luminescence, 48 h; note: potency is the fitted concentration of half-maximal effect; % is set by controls: 0 for no effect and ±100 for the full control effect; nearly all actives have a fitted effect of over 55% in size
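Chicken DT40 Tdp1-/- cells stably complemented with human TDP1 were seeded at 400 cells/well with DMSO in place of 20 nM camptothecin. After compound pinning, cells grew at least 48 hr at 37 °C; viability read by CellTiter-Glo luminescence.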
IL-1B inflam inh = inhibitors of inflammasome signaling (IL-1 beta secretion). activity change, % at 57.5 µM. THP-1 LPS/ATP IL-1B secretion, AlphaLISA, 16 h; stronger effect = lower value. 4.7% of 360,000 active; in the data active = activity change below about -50%; inconclusive = mostly about -30% to -49%; note: % is set by controls: 0 for no effect and ±100 for the full control effect
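Secreted IL-1B measured by AlphaLISA bead assay after 16 h compound exposure of THP-1 cells; compounds (final up to 57.5 uM) added 1 h before LPS (250 ng/mL) and ATP (1.25 mM) stimulation; lower signal means less secretion.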
An asterisk follows results filed as active; ? = inconclusive; . = no result given; [ ] = dose if it differs, or a comment. A selection: hits, their analogues and other compounds. The true share with any hit is near 18%. Unless noted, calls come from the whole dose curve; as a rule, active = well fitted curve in the direction sought with a large enough effect; inconclusive = small, poorly fitted or top-dose-only effect, or another doubt; inactive = no such curve, though single readings can be large; an effect the other way counts as inactive or inconclusive.

SMILES | TGFb SMAD3 inh | TDP1 inh | HepG2 tox | TDP1 cell CPT | TDP1 cell noCPT | IL-1B inflam inh
Cc1cccc(NC(=O)CN(CC2CCCO2)C(=O)c2oc3ccccc3c2C)c1C (stereo not drawn) | -5% | 1% | -10% | 29µM* | ? | 12
CCOc1ccccc1CNC(=O)C1CCN(C(=O)N2CCOc3ccc(Cl)cc32)CC1 | ? | 3% | -34% | ? | ? | .
O=C(c1cc2nc(-c3ccco3)cc(C(F)(F)F)n2n1)N1CCN(Cc2ccccc2)CC1 | -6% | 0% | -13% | 18µM* | ? | -29
CC1CC(C)CN(C(=O)c2ccc(S(=O)(=O)N3CCCCC3)cc2)C1 (stereo not drawn) | -13% | 2% | -6% | -5% | -21% | -7
C[C@H]1CN([C@@H](C)CO)C(=O)CCCn2nncc2CO[C@@H]1CN(C)Cc1cccc(C(F)(F)F)c1 | -2% | . | -2% | 21µM* | 23µM* | 11
O=C(Nc1cccc(Cl)c1)c1cccc(N2C(=O)C3CC=CCC3C2=O)c1 (stereo not drawn) | -5% | 25µM* | -9% | ? | ? | -7
CCOC(=O)[C@]12CCCC=C1N(Cc1ccccc1)C(=O)[C@H](CC(=O)NCC13CC4CC(CC(C4)C1)C3)C2 | . | . | . | ? | ? | -25
CCc1cccc(NC(=O)C2CCCN(S(=O)(=O)c3cnc[nH]3)C2)c1 (stereo not drawn) | 21% | 3% | 0% | -6% | 11% | 23
CC(=O)Nc1ccc(NC(=S)Nc2ccccc2)cc1 | 10% | 1% | -8% | 4% | -1% | -11
O=C1CCC[C@@H]2CC(N(Cc3cc4ccccc4s3)c3ccccc3)C[C@@H]3CCN1[C@H]23 (stereo partly drawn) | -7% | . | 21% | 15% | -2% | .
COC(=O)c1c(NC(=O)COC(=O)CC(NC(C)=O)c2ccccc2)sc(C)c1C (stereo not drawn) | 10% | 1% | -9% | -6% | -19% | 15
Cc1ccc(OCCNS(=O)(=O)c2ccc(N3CCCC3=O)cc2)cc1 | ? | -2% | 3% | 6.5µM* | 5.8µM* | 9
Cc1ccc(NC(=O)/C(C#N)=C/c2ccc(C)o2)cc1 | . | 6%[12.3 µM] | -18% | -7% | -17% | .
Cc1ccccc1NS(=O)(=O)c1ccc(C(=O)N(C)CC(=O)Nc2ccccc2Br)cc1 | -13% | 2% | -12% | ? | -17% | 12
CN1CC(=O)N(CC(=O)Nc2cc(Cl)cc(Cl)c2)C1=O | -12% | -2% | -33% | -9% | 20% | -24
CCCn1c(SCC(=O)Nc2cccc(S(=O)(=O)N(C)C)c2)nc2ccccc2c1=O | ? | . | -11% | ? | ? | -27
O=[N+]([O-])c1ccc(CN2CCN(c3ccc(Cl)cc3)CC2)o1 | -3% | . | -1% | -25% | -13% | -7
Cc1ccc(CCNC(=O)c2ccc(CNS(=O)(=O)c3ccc(F)cc3)cc2)cc1 | ? | 2% | -1% | 13µM* | 6.5µM* | .
CC(C)CC(=O)NC1(C(F)(F)F)C(=O)N(CC(C)C)C2=C1C(=O)CC(C)(C)C2 (stereo not drawn) | 0% | 1% | 5% | -5% | -32% | 2
CN1CCCC(CN(C)C(=O)c2cnn(-c3nccc(-c4ccccc4C(F)(F)F)n3)c2C2CC2)C1 (stereo not drawn) | . | . | . | 16%[9.04 µM] | -26% | .
Cc1ccc2cc(CN(CC3CCCO3)C(=S)Nc3ccccc3)c(=O)[nH]c2c1C (stereo not drawn) | 0% | 3% | -16% | 2.9µM* | 2.6µM* | -53*
COc1ccc(NC(=O)c2oc3ccc(S(=O)(=O)N4CCC5(CC4)OCCO5)cc3c2C)cc1Cl | -25% | 5% | -11% | 8.2µM* | 9.2µM* | .
CC(C)(C)n1cnc2cc(NC(=O)c3cccs3)ccc21 | 16% | 6% | 0% | ? | 23µM* | -70*
COc1ccc(C2=NC(C)(C)N(CC(=O)Nc3cc(OC)cc(OC)c3)C2=O)cc1 | . | 8% | -2% | -4% | -13% | .
O=C1C=CC(=O)N1c1ccc(Sc2ccc([N+](=O)[O-])cc2)cc1 | . | 4% | . | . | . | .
